The other results are listed elsewhere or left out. Inconclusive results are not listed. A number with no mark means an inactive call. Activity calls are given as the source filed them.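 The calls were made as follows, unless noted: active = thallium flux rate significantly above the same plate's solvent-only control wells, beyond their mean plus 3 SD; inconclusive = the two replicate wells gave conflicting results; inactive = the rest.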

Solute carrier family 12 member 5 (Homo sapiens), sequence (Q9H2X9 whole entry, looked up): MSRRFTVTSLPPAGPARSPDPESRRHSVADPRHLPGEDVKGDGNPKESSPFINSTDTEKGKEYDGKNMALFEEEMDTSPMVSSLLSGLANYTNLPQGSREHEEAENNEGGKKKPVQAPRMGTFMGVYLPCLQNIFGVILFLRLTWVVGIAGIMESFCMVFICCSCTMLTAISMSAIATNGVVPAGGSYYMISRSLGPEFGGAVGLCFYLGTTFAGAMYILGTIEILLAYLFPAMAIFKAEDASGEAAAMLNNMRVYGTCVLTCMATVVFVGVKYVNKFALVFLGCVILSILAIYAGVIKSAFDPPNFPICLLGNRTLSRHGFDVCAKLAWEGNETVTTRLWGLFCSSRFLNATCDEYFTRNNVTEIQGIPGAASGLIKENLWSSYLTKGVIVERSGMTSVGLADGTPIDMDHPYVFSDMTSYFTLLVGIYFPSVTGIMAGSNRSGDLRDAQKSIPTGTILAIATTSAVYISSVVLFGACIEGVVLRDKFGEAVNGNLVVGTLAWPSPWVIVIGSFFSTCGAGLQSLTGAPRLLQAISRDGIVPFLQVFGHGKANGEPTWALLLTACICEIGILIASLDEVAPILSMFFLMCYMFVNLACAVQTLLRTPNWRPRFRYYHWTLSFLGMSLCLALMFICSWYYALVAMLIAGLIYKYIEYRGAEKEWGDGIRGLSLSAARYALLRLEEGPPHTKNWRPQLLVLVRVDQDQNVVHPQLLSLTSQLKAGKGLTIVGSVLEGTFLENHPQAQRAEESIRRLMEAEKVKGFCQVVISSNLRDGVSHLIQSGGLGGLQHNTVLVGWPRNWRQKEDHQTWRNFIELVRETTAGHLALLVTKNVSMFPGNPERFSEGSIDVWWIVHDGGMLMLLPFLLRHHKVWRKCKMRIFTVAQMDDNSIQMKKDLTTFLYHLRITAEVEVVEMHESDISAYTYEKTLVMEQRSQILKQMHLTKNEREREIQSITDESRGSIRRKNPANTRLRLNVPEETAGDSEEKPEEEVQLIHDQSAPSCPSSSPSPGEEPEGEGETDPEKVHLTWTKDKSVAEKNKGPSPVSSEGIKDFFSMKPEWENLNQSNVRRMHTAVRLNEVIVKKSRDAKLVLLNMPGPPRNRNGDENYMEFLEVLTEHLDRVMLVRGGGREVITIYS

The first assay concerns the target Solute carrier family 12 member 5 (Homo sapiens) (UniProt Q9H2X9). Nature of the assay: KCC2 modulators without ouabain present, confirmation, cell-based, HEK293 KCC2, thallium flux, FluoZin2, secondary assay 2 (AID 1715;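 active = thallium flux slope more than 3 SD above or below the plate's solvent-only control mean, mostly below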;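 also: raw slope with 0.1% DMSO as baseline and bumetanide as block control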). Particulars: HEK293-KCC2, thallium flux FluoZin2 fluorescence; at 10 µM; actives lie on both sides; F/F0 rise rate, 10–20 s post-thallium.
Consider `S=c1nccc(-c2cc(Cl)sc2Cl)[nH]1`, for which the normalized thallium flux was 0.0372.

For the compound `Cc1cccc(NC(=S)NC(=O)c2ccc(Br)o2)c1`, the normalized thallium flux is 0.0972 (active).

Turning to `COc1ccc(-n2c(=S)[nH]c3sc4c(c3c2=O)CCc2ccccc2-4)cc1`, the normalized thallium flux is 0.0334.

In the case of `Oc1c(C=Nc2cccc3nsnc23)ccc2ccccc12`, the normalized thallium flux is 0.0296.

With `COc1ccc(C(=O)NC(=S)NNC(=O)c2c(-c3ccccc3)noc2C)cc1`, the normalized thallium flux was 0.0501 (active).

`COc1ccc(NC(=O)N2CCC(Cc3ccccc3)CC2)cc1`: the normalized thallium flux is 0.0303.

As for `O=C(CSC1=NCCS1)Nc1nc(-c2ccccc2)cs1`, the normalized thallium flux was 0.0253 (active).

`Cc1ccc(/C=N/NC(=S)Nc2cccc(S(=O)(=O)N(C)C)c2)o1`: the normalized thallium flux is 0.028.

On to `CS(=O)(=O)c1sc(C(=O)NC(=S)Nc2ccc(OC(F)(F)F)cc2)c2c1C=CCC2`, for which the normalized thallium flux is 0.0324.

On to `O=C(CCC(=O)OCc1cccc(C(=O)Oc2ccccc2)c1)Nc1cccc2ccccc12`, for which the normalized thallium flux is 0.0284.

For the compound `Cc1cc(C)nc(SC(C)C(=O)N/N=C/c2cccs2)n1` (stereo not drawn), the normalized thallium flux was 0.0302.

Consider `O=S(=O)(c1ccc(F)cc1)N1CCN(C(=S)NCc2ccco2)CC1`, for which the normalized thallium flux is 0.0354.

On to `C=CCNC(=S)N/N=C/c1ccc(C)s1`, for which the normalized thallium flux was 0.0287.

As for `Brc1ccc(C2=CC(c3ccco3)n3ncnc3N2)cc1` (stereo not drawn), the normalized thallium flux was 0.0209 (active).

As to `S=C(NN=C1CCN(Cc2ccccc2)CC1)NC1CCCCC1`, the normalized thallium flux was 0.0249 (active).

With `c1cncc(-c2nnc3n2C2(CCCCC2)Cc2ccccc2-3)c1`, the normalized thallium flux was 0.0275.

As for `COc1ccc(NC(=O)COC(=O)c2ccc(NS(=O)(=O)/C=C/c3ccccc3)cc2)cc1`, the normalized thallium flux is 0.0304.

For the compound `N=c1oc2ccccc2cc1C(=O)N/N=C/c1ccccc1`, the normalized thallium flux is 0.0291.

On to `CCc1ccc2nc3sc(C(=O)Nc4nnc(CC)s4)c(N)c3cc2c1`, for which the normalized thallium flux was 0.0241 (active).

Consider `Cc1ccc(OCc2n[nH]c(=S)n2-c2ccc(C)cc2)cc1`, for which the normalized thallium flux is 0.0355.

For the compound `O=C(NNc1ccccc1Cl)C(O)(c1cccc(C(F)(F)F)c1)c1cccc(C(F)(F)F)c1`, the normalized thallium flux is 0.035.

Regarding `CCOc1ccc(NC(=O)CN(C)CC(=O)Nc2cccc(Cl)c2C)cc1OCC`, the normalized thallium flux is 0.0338.

Take `C=CCNC(=S)NNC(=O)COc1c(Cl)cc(Cl)cc1Cl`: the normalized thallium flux is 0.0376.

Consider `Cc1nc(SCC(=O)N2CCc3ccccc3C2)c2c(C)c(C)sc2n1`, for which the normalized thallium flux was 0.0244 (active).

For the compound `COc1ccc(CNC(=O)CCn2cccc2)cc1`, the normalized thallium flux was 0.0307.

For the compound `Cc1ccccc1N/N=C/c1ccc(N2CCOCC2)cc1`, the normalized thallium flux was 0.0362.

With `NC(=O)NC(=O)CSc1nc2cc([N+](=O)[O-])ccc2n1-c1cccc(C(F)(F)F)c1`, the normalized thallium flux was 0.0326.

`Cc1ccc(/C=N/NC(=S)NC2CCCCC2)o1`: the normalized thallium flux was 0.0327.

In the case of `CCOC(=O)CSc1nnc(CNC(=O)c2cccs2)n1-c1ccccc1`, the normalized thallium flux is 0.0307.

Regarding `COc1ccc(C(=O)NN(C)c2nc(-c3ccccc3)cc(C)c2S(C)(=O)=O)cc1`, the normalized thallium flux was 0.0316.

As to `Cc1c(NC(=O)CSc2cccc3cccnc23)c(=O)n(-c2ccccc2)n1C`, the normalized thallium flux is 0.0314.

On to `Cc1ccc(N2C(=O)C(Cc3ccccc3)NC2=S)cc1` (stereo not drawn), for which the normalized thallium flux is 0.032.

For the compound `CC(C)C1Nc2c(C(=O)O)cccc2C(Nc2ccccc2C(=O)O)C1(C)C` (stereo not drawn), the normalized thallium flux is 0.0236 (active).

`O=C(Nc1nnc(C2COc3ccccc3O2)o1)c1ccc(F)cc1` (stereo not drawn): the normalized thallium flux is 0.032.

On to `Cc1ccccc1-c1n[nH]c(=S)n1/N=C/c1ccc(-c2ccccc2Br)o1`, for which the normalized thallium flux is 0.0304.

Take `Cc1cccc(NS(=O)(=O)c2ccc(C)c(C(N)=O)c2)c1`: the normalized thallium flux is 0.0297.

`C=CCn1c(=S)[nH]c2scc(-c3ccco3)c2c1=O`: the normalized thallium flux was 0.0916 (active).

For the compound `COc1ccc2[nH]c(=S)cc(C)c2c1`, the normalized thallium flux was 0.0317.

Take `Cc1nnc(SC(C(=O)Nc2cc(Cl)cc(Cl)c2)c2ccccc2)[nH]c1=O` (stereo not drawn): the normalized thallium flux was 0.0302.

System in the next assay: not listed separately
The assay is described as follows: thallium flux modulation in parental HEK cells, confirmation, counter-screen for KCC2 modulator project, cell-based, counterscreen 1 (AID 1716). Particulars: HEK293 parental cells, thallium flux FluoZin2, ouabain; at 10 µM; baseline-ratio fluorescence slope, 10–20 s after thallium. In general terms: Counterscreens check selectivity or assay interference.
In the case of `S=c1nccc(-c2cc(Cl)sc2Cl)[nH]1`, the thallium flux rate (normalised fluorescence) is 0.0107 (active).

For the compound `Cc1cccc(NC(=S)NC(=O)c2ccc(Br)o2)c1`, the thallium flux rate (normalised fluorescence) is 0.129 (active).

In the case of `COc1ccc(-n2c(=S)[nH]c3sc4c(c3c2=O)CCc2ccccc2-4)cc1`, the thallium flux rate (normalised fluorescence) is 0.0162 (active).

On to `Oc1c(C=Nc2cccc3nsnc23)ccc2ccccc12`, for which the thallium flux rate (normalised fluorescence) was 0.00781.

On to `COc1ccc(C(=O)NC(=S)NNC(=O)c2c(-c3ccccc3)noc2C)cc1`, for which the thallium flux rate (normalised fluorescence) was 0.0354 (active).

In the case of `COc1ccc(NC(=O)N2CCC(Cc3ccccc3)CC2)cc1`, the thallium flux rate (normalised fluorescence) is 0.00728.

With `O=C(CSC1=NCCS1)Nc1nc(-c2ccccc2)cs1`, the thallium flux rate (normalised fluorescence) was 0.00757.

With `Cc1ccc(/C=N/NC(=S)Nc2cccc(S(=O)(=O)N(C)C)c2)o1`, the thallium flux rate (normalised fluorescence) is 0.0106 (active).

As for `CS(=O)(=O)c1sc(C(=O)NC(=S)Nc2ccc(OC(F)(F)F)cc2)c2c1C=CCC2`, the thallium flux rate (normalised fluorescence) is 0.0134 (active).

Take `O=C(CCC(=O)OCc1cccc(C(=O)Oc2ccccc2)c1)Nc1cccc2ccccc12`: the thallium flux rate (normalised fluorescence) was 0.00695.

For the compound `Cc1cc(C)nc(SC(C)C(=O)N/N=C/c2cccs2)n1` (stereo not drawn), the thallium flux rate (normalised fluorescence) is 0.00741.

Turning to `O=S(=O)(c1ccc(F)cc1)N1CCN(C(=S)NCc2ccco2)CC1`, the thallium flux rate (normalised fluorescence) was 0.00396.

For the compound `C=CCNC(=S)N/N=C/c1ccc(C)s1`, the thallium flux rate (normalised fluorescence) was 0.0119 (active).

Turning to `Brc1ccc(C2=CC(c3ccco3)n3ncnc3N2)cc1` (stereo not drawn), the thallium flux rate (normalised fluorescence) is 0.00407 (active).

In the case of `S=C(NN=C1CCN(Cc2ccccc2)CC1)NC1CCCCC1`, the thallium flux rate (normalised fluorescence) was 0.00811.

On to `c1cncc(-c2nnc3n2C2(CCCCC2)Cc2ccccc2-3)c1`, for which the thallium flux rate (normalised fluorescence) was 0.00718.

For `COc1ccc(NC(=O)COC(=O)c2ccc(NS(=O)(=O)/C=C/c3ccccc3)cc2)cc1`, the thallium flux rate (normalised fluorescence) was 0.00722.

Regarding `N=c1oc2ccccc2cc1C(=O)N/N=C/c1ccccc1`, the thallium flux rate (normalised fluorescence) is 0.00736.

In the case of `CCc1ccc2nc3sc(C(=O)Nc4nnc(CC)s4)c(N)c3cc2c1`, the thallium flux rate (normalised fluorescence) is 0.00534 (active).

In the case of `Cc1ccc(OCc2n[nH]c(=S)n2-c2ccc(C)cc2)cc1`, the thallium flux rate (normalised fluorescence) is 0.0134 (active).

On to `O=C(NNc1ccccc1Cl)C(O)(c1cccc(C(F)(F)F)c1)c1cccc(C(F)(F)F)c1`, for which the thallium flux rate (normalised fluorescence) is 0.0219 (active).

On to `CCOc1ccc(NC(=O)CN(C)CC(=O)Nc2cccc(Cl)c2C)cc1OCC`, for which the thallium flux rate (normalised fluorescence) was 0.00749.

For the compound `C=CCNC(=S)NNC(=O)COc1c(Cl)cc(Cl)cc1Cl`, the thallium flux rate (normalised fluorescence) was 0.0266 (active).

For the compound `Cc1nc(SCC(=O)N2CCc3ccccc3C2)c2c(C)c(C)sc2n1`, the thallium flux rate (normalised fluorescence) was 0.00764.

As for `COc1ccc(CNC(=O)CCn2cccc2)cc1`, the thallium flux rate (normalised fluorescence) was 0.00777.

Regarding `Cc1ccccc1N/N=C/c1ccc(N2CCOCC2)cc1`, the thallium flux rate (normalised fluorescence) was 0.00826.

In the case of `NC(=O)NC(=O)CSc1nc2cc([N+](=O)[O-])ccc2n1-c1cccc(C(F)(F)F)c1`, the thallium flux rate (normalised fluorescence) was 0.0113 (active).

As for `Cc1ccc(/C=N/NC(=S)NC2CCCCC2)o1`, the thallium flux rate (normalised fluorescence) was 0.0111 (active).

For the compound `CCOC(=O)CSc1nnc(CNC(=O)c2cccs2)n1-c1ccccc1`, the thallium flux rate (normalised fluorescence) is 0.00776.

For `COc1ccc(C(=O)NN(C)c2nc(-c3ccccc3)cc(C)c2S(C)(=O)=O)cc1`, the thallium flux rate (normalised fluorescence) is 0.00831.

For the compound `Cc1c(NC(=O)CSc2cccc3cccnc23)c(=O)n(-c2ccccc2)n1C`, the thallium flux rate (normalised fluorescence) was 0.0256 (active).

As for `Cc1ccc(N2C(=O)C(Cc3ccccc3)NC2=S)cc1` (stereo not drawn), the thallium flux rate (normalised fluorescence) is 0.0128 (active).

On to `CC(C)C1Nc2c(C(=O)O)cccc2C(Nc2ccccc2C(=O)O)C1(C)C` (stereo not drawn), for which the thallium flux rate (normalised fluorescence) was 0.00619 (active).

`O=C(Nc1nnc(C2COc3ccccc3O2)o1)c1ccc(F)cc1` (stereo not drawn): the thallium flux rate (normalised fluorescence) was 0.0287 (active).

Turning to `Cc1ccccc1-c1n[nH]c(=S)n1/N=C/c1ccc(-c2ccccc2Br)o1`, the thallium flux rate (normalised fluorescence) is 0.00991 (active).

For `Cc1cccc(NS(=O)(=O)c2ccc(C)c(C(N)=O)c2)c1`, the thallium flux rate (normalised fluorescence) is 0.00787.

In the case of `C=CCn1c(=S)[nH]c2scc(-c3ccco3)c2c1=O`, the thallium flux rate (normalised fluorescence) is 0.0914 (active).

On to `COc1ccc2[nH]c(=S)cc(C)c2c1`, for which the thallium flux rate (normalised fluorescence) is 0.0146 (active).

Regarding `Cc1nnc(SC(C(=O)Nc2cc(Cl)cc(Cl)c2)c2ccccc2)[nH]c1=O` (stereo not drawn), the thallium flux rate (normalised fluorescence) is 0.00486 (active).

Source of the values: PubChem BioAssay.
